Each structure is given as a SMILES string. The campaign covered roughly 370,000 compounds. About 6,800 (1.8%) were called active. What follows is part of a selection rich in actives, with near analogues and random picks from the rest. A number with no mark means an inactive call.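 The calls were made as follows: active = activation above a cutoff set at the mean of all screened compounds plus 3 SD (cut at about 10% in these data); inactive = the rest.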

The subject of this experiment is Nuclear hormone receptor DAF-12 (Heterodera glycines), GAL4 fusion. The experiment can be described thus: H. glycines DAF-12 receptor agonists, primary screen, cell-based, luminescence, HEK293, GAL4 fusion, UAS-luciferase (AID 687014).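 Also: 0% = DMSO wells and 100% = sodium butyrate wells.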 To be noted: HEK293 GAL4-hgDAF12 UAS-luciferase reporter, agonist luminescence; at 6.8 µM; stronger effect = higher value; normalized to butyrate control.
`O=C(C1CCCN1S(=O)(=O)c1ccccc1)N1CCc2ccccc2C1` (stereo unspecified): the activation is -1.43%.
With `O=C(CSc1nc2c(c(=O)[nH]1)CCCC2)N1CCCCC1` the figure was -4.02%.
On to `COc1cccc(-c2nnc(SCCOc3ccc4c(C)cc(=O)oc4c3)o2)c1`, for which the activation is -0.66%.
Turning to `CC(C)n1c(=O)[nH]c2cc(C(=O)Nc3ccccc3)ccc21`, the activation was 13.3% (active).
For `CC(C)Cn1c(N2CCN(C(=O)/C=C/c3ccccc3)CC2)nc2ccccc21` the value was -3.13%; for `O=C(OCC(=O)N1CCOCC1)c1ccc2ccccc2c1`, 4.48%; for `O=C1CC[C@@H](COc2ccc3[nH]cc(-c4ccccc4)c3c2-c2ccccc2)N1`, -0.08%.
With `CCOc1ccc(-c2nnc(-c3ccco3)o2)cc1` the figure was 13.6% (active); with `O=C(O)c1ccc2c(c1)C(=O)N(c1ccc(/C=C/C(=O)c3ccccc3)cc1)C2=O`, 14.1% (active).
Take `COc1ccc(NC(=O)c2ccc(OC)cc2)cc1`: the activation was 14.9% (active).
`COC(=O)[C@]12C[C@H](CC(=O)NCCC(C)C)C(=O)N(CCc3ccc(OC)c(OC)c3)C1=C[C@H](C(C)(C)C)O[C@@H]2C`: the activation was 0.69%.
Consider `CCOC(=O)C1CCN(C(=O)C(C)(C)NC(=O)Nc2ccc(F)c(F)c2)CC1`, for which the activation was -0.28%.
For `CCCCSc1nnc(-c2ccc(C)cc2)o1` the value was 8.59%; for `COc1ccc(Nc2ncc(F)c(N3CCOCC3)n2)cc1`, 18.6% (active); for `O=C(CCS(=O)(=O)c1cccc2nsnc12)N1CCN(c2ccccc2F)CC1`, 0.1%.
For `CC(C)CNc1cccc2c1S(=O)(=O)N(Cc1cn(Cc3ccccc3C(F)(F)F)nn1)Cc1ccccc1O2` the value was -3.87%; for `COc1ccc2[nH]c(=O)c(CN(CC3CCCO3)C(=O)Nc3ccccc3)cc2c1` (stereo unspecified), -1.35%; for `COc1ccc(OC)c(CNC(=O)Cn2nc(C)c3c(C)n(-c4ccc(C)cc4)nc3c2=O)c1`, -2.32%.
For `CCOC(=O)[C@]12CCCC=C1N(Cc1ccc(OC)cc1)C(=O)[C@@H]2CC(=O)N1CCOCC1` the value was 0.99%.
Take `FC(F)(F)c1cccc(-c2nc3ccccc3n2C(c2ccccc2)c2nc3ccccc3[nH]2)c1` (stereo unspecified): the activation is 10.7% (active).
With `Cc1c(Br)c([N+](=O)[O-])nn1CC(=O)N1CCN(Cc2ccccc2)CC1` the figure was 4.33%; with `CN(C)[C@H]1CCN(c2cccc3c2S(=O)(=O)N2CC[C@H](C2)O3)C1`, -1.45%.
For `O=C(CP(=O)(c1ccccc1)c1ccccc1)N1CCOCC1` the value was 1.84%.
With `O=C(c1cc(COc2cccc(C(F)(F)F)c2)on1)N1CCSCC1`, the activation was -1.54%.
With `O=C(c1cccs1)N1CCCC(c2nc(-c3ccc(F)cc3)no2)C1` (stereo unspecified) the figure was 3.47%; with `CCCCNC(=O)C[C@@H]1C(=O)N(CCc2ccc(Cl)cc2)C2=CCCC[C@]21C(=O)OCC`, -1.77%.

The values above are taken from PubChem BioAssay AID687014 (The Scripps Research Institute Molecular Screening Center, 2013).
